# Assay results as given in PubChem BioAssay (NCATS).
# Records with an inconclusive call do not appear. Entries that show only a call come without a potency. Calls of active or inactive are those of the source. Unless noted, calls follow the shape of the dose curve; as a rule, active = well fitted curve in the direction sought with a large enough effect; inconclusive = small, poorly fitted or top-dose-only effect, or another doubt; inactive = no such curve, though single readings can be large; an effect the other way counts as inactive or inconclusive.
# Columns and labels:
# [1] = molecular target: DNA repair nuclease/redox regulator APEX1 (Homo sapiens) (UniProt P27695); experiment: qHTS Validation Assay for Inhibitors of the Human Apurinic/apyrimidinic Endonuclease 1 (APE1) (AID 1705;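 also: TAMRA fluorescence gain over two minutes as APE1 cuts a quenched THF abasic duplex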); details: purified APE1 endonuclease activity, fluorescence, titration; series mostly up to 57.1 µM
# Outline: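 Read-out: TAMRA fluorescence (525 nm ex, 598 nm em) from cleavage of a quenched THF abasic-site duplex, 50 nM final; activity taken as intensity change between third and first of three reads 60 s apart.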
# [2] = qHTS for differential inhibitors of proliferation of Plasmodium falciparum line 7G8 (AID 1815); details: Plasmodium falciparum 7G8 proliferation inhibition; series mostly up to 28.7 µM;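 also: parasite growth measured after three days of incubation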
# [3] = qHTS for differential inhibitors of proliferation of Plasmodium falciparum line GB4 (AID 1816); details: Potency: Plasmodium falciparum GB4 proliferation inhibition; series mostly up to 28.7 µM;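 also: parasite growth measured after 72 h incubation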; also: potency is read from the fitted curve at half-maximal effect
# [4] = qHTS for differential inhibitors of proliferation of Plasmodium falciparum line 3D7 (AID 1876); also: potency is read from the fitted curve at half-maximal effect; details: P. falciparum 3D7 proliferation inhibition; series mostly up to 28.7 µM
# [5] = qHTS for differential inhibitors of proliferation of Plasmodium falciparum line D10 (AID 1877); details: series mostly up to 28.7 µM;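 also: parasites grown with compound for 72 h before DNA staining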
# [6] = qHTS for differential inhibitors of proliferation of Plasmodium falciparum line Dd2 (AID 1882); details: Potency: Plasmodium falciparum Dd2 proliferation inhibition; series mostly up to 28.7 µM; also: nearly all actives have a fitted effect of over 65% in size; also: potency is read from the fitted curve at half-maximal effect
# Outline: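 SYBR Green DNA fluorescence (ex 485, em 535 nm) after overnight lysis quantifies parasite growth; compound exposure lasted 72 h at 37 C on infected red cells at 2.5% hematocrit, 0.3% parasitemia (final). Artemisinin 0.29 uM and vehicle wells define normalization.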
# [7] = qHTS for differential inhibitors of proliferation of Plasmodium falciparum line W2 (AID 1883); details: Potency: Plasmodium falciparum W2 proliferation inhibition; series mostly up to 28.7 µM;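 also: potency is read from the fitted curve at half-maximal effect; parasites grown with compound for 72 h before lysis and staining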
# [8] = qHTS for differential inhibitors of proliferation of Plasmodium falciparum line HB3 (AID 1886); details: Potency: Plasmodium falciparum HB3 proliferation inhibition; series mostly up to 28.7 µM;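 also: parasites grown with compound for 72 h before SYBR Green readout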; also: potency is read from the fitted curve at half-maximal effect
# [9] = molecular target: Ferritin light chain (Equus caballus) (UniProt P02791); experiment: qHTS Validation Assay for Identification of Novel General Anesthetics (AID 2323); details: horse apoferritin, anesthetic-site fluorescent probe displacement; series mostly up to 76.9 µM
# Outline: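 10 uM horse-spleen apoferritin + 1-AMA (50% saturated, PBS); cpd pin-transferred, 10 min RT. Ex 380/Em 535 nm endpoint. Activity normalized between free 1-AMA and 1-AMA/apoferritin; 4-parameter Hill fit of concentration-response.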
# [10] = molecular target: ATP-dependent DNA helicase Q1 (Homo sapiens) (UniProt P46063); experiment: qHTS Validation Assay for Inhibitors of RecQ-Like Dna Helicase 1 (RECQ1) (AID 2353); details: recombinant RECQ1 helicase DNA unwinding assay; series mostly up to 25.6 µM
# Outline: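 RECQ1T1 50 nM; forked duplex (20 bp + 30-nt ss tails) 200 nM, ATP 2 mM final; pH 8.0, 2 mM MgCl2, 2.5 ug/ml poly(dI-dC); 15 min compound preincubation; discontinuous kinetic read over 2 h at RT.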
# [11] = molecular target: RecQ-like DNA helicase BLM (Homo sapiens) (UniProt P54132); experiment: qHTS Validation Assay for Inhibitors of Bloom's syndrome helicase (BLM) (AID 2364); details: BLM helicase DNA unwinding, fluorescence, in vitro; series mostly up to 57.1 µM
# Outline: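 Forked 20-bp duplex substrate (200 nM, TAMRA/BHQ-2) plus 2 mM ATP added after 15 min compound preincubation with 50 nM enzyme, pH 8.0, poly(dI-dC) 2.5 ug/ml. Strand separation followed by fluorescence (525/598 nm) over 2 h, normalized to enzyme-free and DMSO controls.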
# [12] = Cytometric Cell-Based qHTS for Inhibitors of the mTORC1 Signaling Pathway in MEF (Tsc2-/-, p53-/-) Cells (AID 2660); details: mTORC1 pathway cytometry; series mostly up to 38.3 µM;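 also: Tsc2 and p53 null MEFs carrying empty vector with compound for 24 h; percent of cells above a phospho-rpS6 to PI ratio cutoff in each well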
# Outline: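 Readout: Alexa-488 phospho-rpS6 (Ser235/236) intensity divided by PI intensity, thresholded against 7.5 nM rapamycin wells and reported as % positive cells. PI cell count served as the viability measure. Compound exposure was 24 hrs at 37 degree Celsius.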
# [13] = High Content Imaging Cell-Based qHTS for Inhibitors of the mTORC1 Signaling Pathway in MEF (Tsc2-/-, p53-/-) Cells (AID 2666); details: series mostly up to 38.3 µM;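 also: percent of cells scored positive for phospho-rpS6 Ser235/236 immunostaining by imaging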
# Outline: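 Tsc2-/-, p53-/- MEFs (empty-vector stable) grown in DMEM + 10% FBS were exposed to compounds for 24 hrs at 37 degree Celsius, fixed, and stained with Alexa-488 anti-phospho-rpS6 Ser235/236 plus Hoechst. Imaging gave the percentage of positive cells per well.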
# [14] = Counterscreen for APE1 Inhibitors: Fluorescent Dye Displacement Validation Assay (AID 1707); details: fluorescent dye displacement from DNA; series mostly up to 57.1 µM
# Outline: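 Signal: ThO fluorescence (ex 480 nm/em 540 nm) on binding 50 nM dsDNA; displacement by test compound reduces it. Conditions: 250 nM dye, 50 mM Tris-HCl pH7.5, 2 mM MgCl2, 50mM NaCl, 0.01% Tween-20.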
# [15] = molecular target: Endonuclease 4 (Escherichia coli (strain K12)) (UniProt P0A6C1); experiment: Counterscreen for APE1 Inhibitors: qHTS Validation Assay for Inhibitors of Endonuclease IV (AID 1708); details: E. coli endonuclease IV, DNA cleavage fluorescence; series mostly up to 57.1 µM
# Outline: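 Incision of a double-stranded 50 nM TAMRA/BHQ-2 abasic substrate was followed kinetically (525/598 nm, reads every 60 s) after 15 min enzyme–compound preincubation with 2 nM EndoIV in pH 7.5 Tris buffer with MgCl2, DTT and Tween-20; concentration-response format.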
# [16] = qHTS Assay for Modulators of Human Peripheral Myelin Protein 22 (PMP22) Expression/Activity (AID 1967; active = well fitted curve in the direction sought with a large enough effect in the signal ratio; the % refers to the signal ratio); details: Cell-based PMP22 reporter, dual-color luciferase ratio, 0% = compound-free control cells, mouse Pmp22 promoter in mouse Schwann cells; series mostly up to 115 µM
# Outline: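 Mouse MSC80 Schwann line, Pmp22 promoter–CBG68 reporter, EF-alpha–CBR internal control. 24h compound exposure, 37 °C/5% CO2, DMEM + 10% FBS. Readout: corrected green/red luminescence ratio, normalized to untreated cells; concentration-response curves fitted and classified.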
# [17] = qHTS Assay for Identification of Small Molecule Inducers of Hypoxia Response (AID 2120; active = well fitted curve in the direction sought with a large enough effect in the signal ratio, with a control signal flat, not every such curve was filed as active; the % refers to the signal ratio); details: hypoxia response reporter cells, beta-lactamase ratio readout; series mostly up to 104 µM
# Outline: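 Cell-based qHTS for reporter induction: hypoxia response element controlled beta-lactamase in ME-180 cells. Compounds incubated 17 h at 37 degrees C; activity from blue/green (460/530 nm) ratio, inducers ranked by AC50.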
# Ferritin light chain (Equus caballus), sequence (P02791 2-175 limits assumed): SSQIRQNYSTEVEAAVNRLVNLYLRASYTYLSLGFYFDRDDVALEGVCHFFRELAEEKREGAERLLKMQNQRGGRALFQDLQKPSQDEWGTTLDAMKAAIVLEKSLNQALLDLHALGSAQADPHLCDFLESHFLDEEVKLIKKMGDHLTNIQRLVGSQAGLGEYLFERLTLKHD
# RecQ-like DNA helicase BLM (Homo sapiens), sequence (P54132 whole entry, looked up): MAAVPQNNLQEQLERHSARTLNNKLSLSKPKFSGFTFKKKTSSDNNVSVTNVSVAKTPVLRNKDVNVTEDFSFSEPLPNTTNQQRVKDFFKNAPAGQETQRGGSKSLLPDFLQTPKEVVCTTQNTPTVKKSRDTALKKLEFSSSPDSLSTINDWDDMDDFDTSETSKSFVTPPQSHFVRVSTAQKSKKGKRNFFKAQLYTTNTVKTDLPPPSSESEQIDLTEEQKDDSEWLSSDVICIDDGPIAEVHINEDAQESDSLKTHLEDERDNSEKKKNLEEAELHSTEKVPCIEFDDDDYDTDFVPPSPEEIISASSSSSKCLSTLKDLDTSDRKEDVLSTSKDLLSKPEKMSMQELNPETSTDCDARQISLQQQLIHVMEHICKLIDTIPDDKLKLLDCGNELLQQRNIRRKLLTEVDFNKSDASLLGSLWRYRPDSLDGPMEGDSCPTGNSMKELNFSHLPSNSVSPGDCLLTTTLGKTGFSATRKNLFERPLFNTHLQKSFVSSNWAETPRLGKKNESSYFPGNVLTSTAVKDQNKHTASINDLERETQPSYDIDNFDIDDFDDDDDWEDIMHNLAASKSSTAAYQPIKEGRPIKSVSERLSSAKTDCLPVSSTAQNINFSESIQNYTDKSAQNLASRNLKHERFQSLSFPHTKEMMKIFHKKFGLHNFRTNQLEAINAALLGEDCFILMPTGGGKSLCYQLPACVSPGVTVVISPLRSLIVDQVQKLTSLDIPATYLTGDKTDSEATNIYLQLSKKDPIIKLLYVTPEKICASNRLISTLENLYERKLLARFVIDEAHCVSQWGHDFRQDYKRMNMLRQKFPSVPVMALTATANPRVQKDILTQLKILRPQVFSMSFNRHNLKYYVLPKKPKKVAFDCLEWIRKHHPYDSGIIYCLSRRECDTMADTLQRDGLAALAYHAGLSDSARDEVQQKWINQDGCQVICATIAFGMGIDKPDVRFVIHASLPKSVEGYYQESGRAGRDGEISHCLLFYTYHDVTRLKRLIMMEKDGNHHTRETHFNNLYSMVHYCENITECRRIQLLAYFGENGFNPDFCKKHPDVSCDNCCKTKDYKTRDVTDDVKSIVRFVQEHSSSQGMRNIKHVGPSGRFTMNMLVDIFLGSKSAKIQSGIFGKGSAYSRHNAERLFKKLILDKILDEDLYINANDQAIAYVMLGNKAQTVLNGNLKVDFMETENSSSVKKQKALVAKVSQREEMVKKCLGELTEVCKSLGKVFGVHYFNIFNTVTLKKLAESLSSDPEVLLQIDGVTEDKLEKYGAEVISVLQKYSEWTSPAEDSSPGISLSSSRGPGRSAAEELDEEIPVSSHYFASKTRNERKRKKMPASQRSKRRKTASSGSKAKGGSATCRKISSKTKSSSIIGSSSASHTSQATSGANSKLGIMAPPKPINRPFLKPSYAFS
# ATP-dependent DNA helicase Q1 (Homo sapiens), sequence (P46063 whole entry, looked up): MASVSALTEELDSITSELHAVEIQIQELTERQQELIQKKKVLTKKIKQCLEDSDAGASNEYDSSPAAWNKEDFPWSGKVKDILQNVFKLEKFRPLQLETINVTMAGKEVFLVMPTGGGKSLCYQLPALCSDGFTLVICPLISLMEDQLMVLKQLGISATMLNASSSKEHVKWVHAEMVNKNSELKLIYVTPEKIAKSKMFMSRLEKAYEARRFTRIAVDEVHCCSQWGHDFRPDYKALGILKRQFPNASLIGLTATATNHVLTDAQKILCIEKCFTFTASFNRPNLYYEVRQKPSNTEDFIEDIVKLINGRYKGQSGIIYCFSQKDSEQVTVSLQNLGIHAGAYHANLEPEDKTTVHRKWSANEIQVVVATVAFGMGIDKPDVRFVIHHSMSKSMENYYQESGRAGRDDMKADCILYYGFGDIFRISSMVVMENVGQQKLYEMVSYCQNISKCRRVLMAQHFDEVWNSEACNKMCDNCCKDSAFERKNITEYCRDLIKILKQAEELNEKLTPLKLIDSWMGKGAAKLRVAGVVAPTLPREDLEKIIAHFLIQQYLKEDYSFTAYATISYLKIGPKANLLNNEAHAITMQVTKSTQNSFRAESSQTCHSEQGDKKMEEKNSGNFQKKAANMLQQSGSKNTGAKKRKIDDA
# DNA repair nuclease/redox regulator APEX1 (Homo sapiens), sequence (P27695 whole entry, looked up): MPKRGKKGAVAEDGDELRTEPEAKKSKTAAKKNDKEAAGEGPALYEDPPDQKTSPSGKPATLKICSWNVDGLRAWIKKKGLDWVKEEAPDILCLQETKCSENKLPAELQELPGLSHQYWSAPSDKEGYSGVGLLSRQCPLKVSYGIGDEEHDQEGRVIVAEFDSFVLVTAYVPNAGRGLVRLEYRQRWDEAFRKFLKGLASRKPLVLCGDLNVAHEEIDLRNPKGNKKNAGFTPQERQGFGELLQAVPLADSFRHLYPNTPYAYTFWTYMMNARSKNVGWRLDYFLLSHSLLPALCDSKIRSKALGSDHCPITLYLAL
smiles,measurement,setting,value
CCCCN1CCC(n2c(=O)[nH]c3ccccc32)CC1,Potency,[1],inactive
same,Potency,[2],inactive
same,Potency,[3],inactive
same,Potency,[4],inactive
same,Potency,[5],inactive
same,Potency,[6],inactive
same,Potency,[7],8.91 µM (active)
same,Potency,[8],inactive
same,Potency,[9],inactive
same,Potency,[10],inactive
same,Potency,[11],inactive
same,outcome,[12],inactive
same,Potency,[13],inactive
CNCC[C@H](Oc1ccc(C(F)(F)F)cc1)c1ccccc1,Potency,[14],inactive
same,Potency,[15],inactive
same,Potency,[10],inactive
same,Potency,[13],inactive
Oc1cc(O)cc(/C=C/c2ccc(O)c(O)c2)c1,Potency,[1],inactive
same,Potency,[15],inactive
same,Potency,[3],8.91 µM (active)
same,Potency,[4],10 µM (active)
same,Potency,[6],12.6 µM (active)
same,Potency,[7],10 µM (active)
same,Potency,[8],12.6 µM (active)
same,Potency,[9],inactive
same,Potency,[10],inactive
same,outcome,[12],inactive
same,Potency,[13],inactive
COc1ccc(/C=C/C(=O)Nc2ccccc2C(=O)O)cc1OC,Potency,[15],inactive
same,Potency,[6],inactive
same,Potency,[9],inactive
same,Potency,[10],inactive
same,Potency,[11],inactive
same,outcome,[12],inactive
same,Potency,[13],inactive
NO,Potency,[14],inactive
same,Potency,[15],inactive
same,Potency,[6],inactive
same,outcome,[16],inactive
same,Potency,[9],inactive
same,Potency,[10],inactive
same,Potency,[11],inactive
same,outcome,[12],inactive
same,Potency,[13],inactive
c1ccc2sc(SSc3nc4ccccc4s3)nc2c1,outcome,[17],inactive
O=C1/C(=C/c2ccsc2)CC/C1=C\c1cccs1,outcome,[12],inactive
same,Potency,[13],inactive
O=C1NC(=O)/C(=C/c2ccc(-c3ccc(F)cc3O)o2)S1,outcome,[12],inactive
same,Potency,[13],inactive
COc1ccc2c(c1)CCC1C2CC[C@@]2(C)C1CC[C@@H]2NCCCCCCN1C(=O)CCC1=O (some centres undefined),outcome,[12],inactive
same,Potency,[13],inactive
CCCCCCCCc1ccc(-c2ccc(C(=O)O)cc2)cc1,outcome,[12],inactive
same,Potency,[13],inactive
CCCCCCCCCCCCCCCCCC(=O)O,outcome,[17],inactive
C=CC(C)=C[C@@]1(C)SC(=O)C(C)=C1O,outcome,[12],inactive
same,Potency,[13],inactive
CN1C2CC(OC(=O)[C@H](CO)c3ccccc3)CC1C1OC12 (some centres undefined),outcome,[12],inactive
same,Potency,[13],inactive
O=C(O)CC1CC(c2ccccc2)=NO1 (centres undefined),outcome,[12],inactive
same,Potency,[13],inactive
Nc1nc(SCc2ccc([N+](=O)[O-])cc2)c2ncn([C@@H]3O[C@H](CO)[C@@H](O)[C@H]3O)c2n1,outcome,[12],inactive
same,Potency,[13],inactive
O=C(c1ccc(Cl)cc1)N1CCN(c2ccc([N+](=O)[O-])c3ncccc23)CC1,outcome,[12],inactive
same,Potency,[13],inactive
